“And” between values parts separate entries of the source, which are not always exact repeats. Equal values may be shown once. Inconclusive results are not listed. A call without a number means that no potency is given here. The source made the active and inactive calls. Calls follow the shape of the dose curve; as a rule, active = well fitted cell-killing curve with a large enough effect in the repeat runs; inconclusive = weak or mixed curves, or effect the other way; inactive = flat fitted curve, though single readings scatter.
Potency is read from the fitted curve at half-maximal effect.

The test in a line: qHTS assay to identify small molecule antagonists of the androgen receptor (AR) signaling pathway using the MDA cell line - cell viability counter screen (AID 743041; also: nearly all actives have a fitted effect of over 45% in size). As to conditions: MDA-kb2 viability, CellTiter-Fluor, 16 h, cells co-treated with R1881 androgen agonist; series mostly up to 70.3 µM. The text has this: National Center for Advancing Translational Sciences [NCATS]
NIH Chemical Genomics Center [NCGC]
U.S. Environmental Protection Agency [EPA]
National Institutes of Environmental Health Sciences [NIEHS]
National Toxicology Program [NTP]
U.S. Food and Drug Administration [FDA]
Androgen receptor (AR), a nuclear hormone receptor, plays a critical role in AR-dependent prostate cancer and other androgen related diseases. Endocrine disrupting chemicals (EDCs) and their interactions with steroid hormone receptors like AR may cause disruption of normal endocrine function as well as interfere with metabolic homeostasis, reproduction, developmental and behavioral functions. To identify the compounds that inhibit AR signaling, MDA-kb2 AR-luc cell line (from ATCC, deposited by Wilson et al.) was used to screen the Tox21 10K compound library. MDA-kb2 AR-luc cell line is human breast carcinoma cell line that was stably transfected with a luciferase reporter gene under control of the MMTV promoter containing response elements for both androgen receptor (AR) and glucocorticoid receptor (GR). The cytotoxicity of the Tox21 compound library against the MDA-kb2 AR-luc cell line was tested in parallel by measuring the cell viability using CellTiter-Fluor assay (Promega, Madison, WI) in the same wells.
Tox21 Assay Protocol Summary:
MDA-kb2 AR-luc cells were dispensed at 3,000 cells/4 uL/well of culture medium into white wall/solid-bottom 1536-well plates using a Multidrop Combi (ThermoFisher Scientific, Waltham, MA) dispenser. After the assay plates were incubated at a 37C and 0% CO2 for 5 hr, 23 nL of compounds dissolved in DMSO, positive controls or DMSO only was transferred to the assay plate by a Pintool station (Kalypsys, San Diego, CA), followed by addition of 1 uL of agonist (R1881) in culture medium using a Bioraptr Flying Reagent Dispenser (FRD) workstation (Beckman Coulter, Indianapolis, IN, USA). The plates were incubated at a 37C and 0% CO2 for 16 h. After 15.5 h incubation, 1uL of CellTiter-Fluor reagent (Promega) was added using a Bioraptr FRD to each plate for measuring cytotoxicity. The fluorescence intensity was quantified on a ViewLux plate reader (PerkinElmer, Shelton, CT) following 30 min incubation at 37C and 0% CO2.
With `Cc1occc(=O)c1OC(=O)C(C)C`, the Potency result was “inactive”. In the case of `NC(Cc1ccc(Cl)cc1)C(=O)O` (stereo not given), the Potency entry was “inactive”. Consider `Nc1ccc(O)cc1`, for which the Potency is 29.8 µM (active) and 48.6 µM (active) and 56.6 µM (active). The entry for `OCCN1CCNCC1` is “inactive”. As for `CCn1c2ccccc2c2cc(N)ccc21`, the Potency result was “inactive”. For `CCOc1ccccc1C(N)=O`, the Potency entry was “inactive”.

On to `BrC1CCC(Br)C(Br)CCC(Br)C(Br)CCC1Br` (stereo not given), for which the Potency entry was “inactive”.

With `CCCCC(CC)COC(=O)CC(C(=O)OCC(CC)CCCC)S(=O)(=O)O` (stereo not given), the Potency entry was “inactive”.

Take `Clc1ccc2c(c1)C(N1CCNCC1)=Nc1ccccc1O2`: the Potency result was “inactive”. The entry for `NCCO` is “inactive”. In the case of `Cc1cc(C(C)(C)C)c(O)c(C(C)(C)C)c1`, the Potency entry is “inactive”. As for `C1COC(NC(C2CC2)C2CC2)=N1`, the Potency result was “inactive”.

As for `CC1=C(C=O)C(C)(C)CC=C1`, the Potency entry is “inactive”. With `C/C=C/c1ccc(OCC)c(O)c1`, the Potency entry was “inactive”.

As to `O=C(Oc1ccccc1)c1ccccc1O`, the Potency entry is “inactive”. With `OCC(CO)N[C@H]1C[C@](O)(CO)[C@@H](O)[C@H](O)[C@H]1O`, the Potency result is “inactive”. `CC(C)(O)CCC(C)(C)O`: the Potency result was “inactive”. The figure for `Nc1cc(Cl)c(-c2cc(Cl)c(N)cc2Cl)cc1Cl` is 61.1 µM (active); for `COC(=O)[C@H]1[C@H]2C[C@@H]3c4[nH]c5cc(OC)ccc5c4CCN3C[C@H]2C[C@@H](OC(=O)c2cc(OC)c(OC)c(OC)c2)[C@@H]1OC` it is “inactive”.

For the compound `O=C(O)c1cn(-c2ccc(F)cc2)c2cc(N3CCNCC3)c(F)cc2c1=O`, the Potency result is “inactive”. Consider `CC1COc2c(N3CCN(C)CC3)c(F)cc3c(=O)c(C(=O)O)cn1c23` (stereo not given), for which the Potency entry is “inactive”.

As for `NC(N)=NC(=O)Cc1c(Cl)cccc1Cl`, the Potency result was “inactive”. For the compound `O=C(O)c1cccc(C(=O)O)c1`, the Potency result was “inactive”. Consider `CCCOC(=O)c1cc(O)c(O)c(O)c1`, for which the Potency entry was “inactive”. As for `COC(=O)/C=C/c1ccccc1`, the Potency result is “inactive”. As to `CCC[C@H](N[C@@H](C)C(=O)N1[C@H](C(=O)O)C[C@@H]2CCCC[C@@H]21)C(=O)OCC`, the Potency entry was “inactive”. With `CC(C)CCCCCCc1ccc(O)cc1`, the Potency result was “inactive”. `CO[Si](OC)(OC)c1ccccc1`: the Potency result was “inactive”.

For the compound `NCCCCCC(=O)O`, the Potency result is “inactive”. Then `CCC(C)(C)C(=O)O[C@H]1C[C@@H](C)C=C2C=C[C@H](C)[C@H](CC[C@@H]3C[C@@H](O)CC(=O)O3)[C@H]21`, with “inactive”. Turning to `O=C(Cl)c1cccc(C(=O)Cl)c1`, the Potency result was “inactive”. As to `CC(COc1ccccc1)N(CCCl)Cc1ccccc1` (stereo not given), the Potency entry was “inactive”.

As for `C=CS(=O)(=O)O`, the Potency entry is “inactive”.

As for `O=C(O)CCc1ccccc1`, the Potency entry was “inactive”.

As for `O`, the Potency result was “inactive”. On to `Cc1cccc2n[nH]nc12`, for which the Potency result is “inactive”. As to `Nc1nc(=S)c2[nH]cnc2[nH]1`, the Potency result was “inactive”. Take `Cc1cc(OCCOCC[N+](C)(C)Cc2ccccc2)ccc1C(C)(C)CC(C)(C)C`: the Potency was 24.2 µM (active). As for `CCC(CO)(CO)COCC(CC)(CO)CO`, the Potency entry was “inactive”. The entry for `CC(C)(c1ccccc1)c1ccc(Nc2ccc(C(C)(C)c3ccccc3)cc2)cc1` is “inactive”.

These data come from PubChem BioAssay (Tox21).
